From PubChem BioAssay
A selection: hits, their analogues and other compounds. The true share with any hit is near 9.5%.
HPGD block = qHTS Assay for Inhibitors of HPGD (15-Hydroxyprostaglandin Dehydrogenase) | Potency, µM, actives largely listed as inhibitors | 4.3% of 150,000 active | purified HPGD, NADH fluorescence kinetic, PGE2 substrate | 15-hydroxyprostaglandin dehydrogenase [NAD(+)] (Homo sapiens), P15428; active = well fitted inhibition curve with a large enough effect, not every such curve was filed as active; inconclusive = small, poorly fitted or top-dose-only effect, or another doubt; inactive = no such curve, though single readings can be large or run the other way
Target sequence (P15428 whole entry, looked up): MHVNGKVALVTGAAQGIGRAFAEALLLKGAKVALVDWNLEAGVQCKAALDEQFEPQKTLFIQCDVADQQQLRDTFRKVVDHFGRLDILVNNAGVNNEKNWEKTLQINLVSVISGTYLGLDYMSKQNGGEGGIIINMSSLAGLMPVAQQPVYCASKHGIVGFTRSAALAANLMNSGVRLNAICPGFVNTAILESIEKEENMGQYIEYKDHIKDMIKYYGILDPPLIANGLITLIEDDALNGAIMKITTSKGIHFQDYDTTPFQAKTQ
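NADH formation kinetics: reaction with 30 uM PGE2 and 1 mM NAD+ (final), 20 nM enzyme, Tris-HCl pH 8 with Tween 20, after 15 min compound preincubation at room temperature. Fluorescence change, last versus first of five reads.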
ALDH1A1 block = qHTS Assay for Inhibitors of Aldehyde Dehydrogenase 1 (ALDH1A1) | Potency, µM (doses to about 75.3 µM), usual class: inhibitors | 7.3% of 220,000 active | AID 1030, 2008 | Purified ALDH1A1, NADH fluorescence, propionaldehyde substrate; active = well fitted inhibition curve with a large enough effect, not every such curve was filed as active; inconclusive = small, poorly fitted or top-dose-only effect, or another doubt; inactive = no such curve, though single readings can be large or run the other way
Tau fluor counter = Counterscreen qHTS for Inhibitors of Tau Fibril Formation, Fluorescence Polarization; tau K18 P301L Alexa594 fluorescence, heparin fibrillization; Potency, µM (top dose mostly 57.7 µM); 0.93% of 280,000 active; AID 1463, 2008; note: nearly all actives have a fitted effect of over 55% in size
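Human K18 P301L tau (15 uM unlabeled plus 0.24 uM Alexa 594-labeled, final) in 100 mM sodium acetate pH 7 was mixed with compound and 20 uM heparin and incubated 6 hr at 37 C.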
Tau fibril ThT = qHTS for Inhibitors of Tau Fibril Formation, Thioflavin T Binding; recombinant tau K18 P301L (four-repeat tau fragment), heparin-induced fibrillization, ThT fluorescence; AID 1460, 2008; Potency, µM (doses to about 57.4 µM), hits mostly inhibitors; 2.1% of 270,000 active; Microtubule-associated protein tau (Homo sapiens), P10636; note: nearly all actives have a fitted effect of over 55% in size
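Aggregation was driven by heparin (20 uM final) acting on recombinant tau […] bearing P301L in 100 mM sodium acetate pH 7; fibrils were detected with Thioflavin T.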
Tau fibril FP = qHTS for Inhibitors of Tau Fibril Formation, Fluorescence Polarization; K18 P301L tau heparin fibrillization, Alexa594 FP, 6 h; Potency, µM (doses to about 57.7 µM), usual class: inhibitors; 0.39% of 280,000 active; AID 1468, 2008; note: nearly all actives have a fitted effect of over 55% in size
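FP of Alexa 594-tau after heparin (20 uM) induction. Substrate: human K18 P301L, 15 uM unlabeled, 0.24 uM labeled. Buffer 100 mM sodium acetate pH 7. 6 hr, 37 C.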
NPSR antag = qHTS Assay for Antagonists of the Neuropeptide S Receptor: cAMP Signal Transduction; 1% of 220,000 active; AID 1461, 2008; Potency, µM (series often up to 38.3 µM), hits mostly inhibitors; CHO-NPSR cells, cAMP TR-FRET, antagonist mode; note: nearly all actives have a fitted effect of over 50% in size
Target sequence (Q6W5P4 whole entry, looked up): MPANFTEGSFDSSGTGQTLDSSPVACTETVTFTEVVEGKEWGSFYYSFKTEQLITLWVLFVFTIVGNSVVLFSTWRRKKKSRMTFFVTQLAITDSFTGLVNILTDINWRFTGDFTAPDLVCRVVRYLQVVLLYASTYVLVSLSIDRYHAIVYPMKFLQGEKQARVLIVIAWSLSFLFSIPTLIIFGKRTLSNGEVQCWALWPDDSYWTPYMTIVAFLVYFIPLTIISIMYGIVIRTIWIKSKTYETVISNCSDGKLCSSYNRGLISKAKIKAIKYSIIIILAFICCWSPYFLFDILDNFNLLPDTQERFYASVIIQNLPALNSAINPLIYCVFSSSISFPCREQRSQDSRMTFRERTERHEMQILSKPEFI
Hits are given with their value; – = inactive; ? = inconclusive; · = no result shown; [ ] = dose if it differs, or a comment. Unless noted, calls come from the whole dose curve; as a rule, active = well fitted curve in the direction sought with a large enough effect; inconclusive = small, poorly fitted or top-dose-only effect, or another doubt; inactive = no such curve, though single readings can be large; an effect the other way counts as inactive or inconclusive.

SMILES	HPGD block	ALDH1A1 block	Tau fluor counter	Tau fibril ThT	Tau fibril FP	NPSR antag
COc1ccccc1CC(=O)Nc1ccc2nc(Nc3cccc(C(F)(F)F)c3)cc(C)c2c1	·	·	6.31µM[quencher]	–	–	·
CN1CCN(CC(O)COc2ccc(C34CC5CC(CC(C5)C3)C4)cc2)CC1 (stereo unspecified)	·	–	–	–	–	–
CN(C)CN1C(=O)S/C(=C2/C(=O)N(CN(C)C)c3ccccc32)C1=O	–	–[13.5 µM]	·	·	·	·
COCCNC(=O)Cc1cn(C)c2ccccc12	–	–	–	–	–	–
Oc1[nH]c2ccccc2c1C=Nc1ccc2c(c1)OCO2	–	?	?	7.9µM	–	?
CCCNC(=O)C1CCC(Cn2c(=O)c3sccc3n(CC(=O)N(CC)CC)c2=O)CC1 (stereo unspecified)	·	·	–	–	–	·
O=C(COC(=O)C1CCCCC1)Nc1cc([N+](=O)[O-])ccc1F	·	?	–	–	–	–
O=c1nc2c(O)cccn2c2c1c(=O)[nH]c1ccccc12	?	20µM	–	?	?	–
CCN(C(=O)CCc1nc(-c2ccccc2F)no1)c1cc(OC)ccc1OC	22.4µM	?	–	–	–	–
Cc1ccc(S(=O)(=O)NN=C2CCN(Cc3ccccc3)CC2)cc1	–	3.55µM	–	–	–	–
Cc1ccccc1-n1nnnc1SCc1csc(-c2ccccc2)n1	–	7.9µM	–	–	–	–
CCCCCCC1=Cc2cc(OC)c(OC)cc2C(C(C(C)=O)C(=O)OCC)O1 (stereo unspecified)	·	–[13.5 µM]	–[11.6 µM]	–[11.5 µM]	–[11.6 µM]	·
COc1ccccc1Nc1nc(-c2ccc3c(c2)NC(=O)CO3)cs1	·	?	11µM[quencher]	14µM	–	–
Cc1c(C(=O)NCCN2CCOCC2)oc2ccc(S(=O)(=O)N3CCCCCC3)cc12	–	25µM	–	–	–	–
Cc1nn(-c2ccccc2)c(N2CCCC2)c1/C=N/NC(=O)c1ccccc1O	?	?	?	?	–	–
N#Cc1c(-c2cccc(F)c2)cc(-c2ccccc2)nc1Br	18µM	–	–	–	–	?
O=C1CC(Sc2ccc(Cl)cc2)C(=O)N1Cc1ccncc1 (stereo unspecified)	·	·	–	·	–	–
CC(Oc1ccc(Cl)cc1Cl)C(=O)NC(=S)N1CCc2ccccc21 (stereo unspecified)	–	17.8µM	–	–	–	–
Cc1ccc(N2C(=O)C(Cl)=C(N3CCOCC3)C2=O)cc1Cl	–	–	?	14µM	22µM	–
O=c1[nH]c(-c2ccncc2)nc2ccccc12	7.1µM	7.9µM	–	?	?	–
CCCOc1ccc(Br)cc1-c1cc(-c2ccc(Cl)cc2)[nH]c1-c1ccncc1	?	?	7.9µM[quencher]	–	?	·
CC(C)Cn1cc(NC(=O)N2CCN(c3cccc(C(F)(F)F)c3)CC2)c2ccccc2c1=O	·	·	–	?	–	·
CCCCNS(=O)(=O)c1ccc(NS(=O)(=O)c2c(C)cc(C)cc2C)cc1	–	–	?	–	–	–
Nn1c(SCC(=O)Nc2ccc3c(c2)OCO3)nnc1-c1cccc(Cl)c1	–	–	–	?	–	–
Cc1cc(C)cc(/C=C/C2OCC(O)C2Oc2ccc(C3CCCC3)cc2)c1 (stereo unspecified)	·	–[13.5 µM]	–[11.6 µM]	–[11.5 µM]	–[11.6 µM]	·
SMILES	HPGD block	ALDH1A1 block	Tau fluor counter	Tau fibril ThT	Tau fibril FP	NPSR antag
CCc1nc2c(nnn2Cc2ccc(F)cc2)c(=O)[nH]1	14.1µM	–	–	–	–	–
O=C1c2ccccc2C(=O)N1/N=C/c1ccc(O)c(O)c1O	·	·	?	3.98µM	6.31µM	–
C=C[C@]1(C)C[C@H](OC(=O)CO)[C@]2(C)C3C(=O)CC[C@]3(CC[C@H]2C)[C@H](C)[C@H]1O (stereo partly specified)	–	–[13.5 µM]	·	·	·	·
CN(C)c1ccc(CN(C(=O)COc2ccc(Br)cc2)C2CCS(=O)(=O)C2)cc1 (stereo unspecified)	–	28µM	–	–	–	–
Cc1ccccc1NC(=O)c1c(C)nn(-c2ccccc2)c1Cl	28.2µM	?	–	–	–	–
Clc1cccc(N/N=C(\Cc2nc3ccccc3[nH]2)c2ccccc2)c1	–	?	7.08µM[quencher]	?	?	–
N#Cc1c(-c2ccccc2Cl)cc(-c2ccccc2)nc1Br	25µM	–	–	–	–	–
CCCC/C(C)=N/NC(=O)c1cn(-c2ccccc2)nc1-c1ccccc1	–	0.562µM	–	–	–	–
CCCC[C@@H](NC(=O)[C@@H](Cc1cn(C(=O)OC)c2ccccc12)NC(=O)[C@H](CC(C)(C)C)NC(=O)N1[C@H](C)CCC[C@@H]1C)C(=O)O	–	–	–	–	–	·
Cc1sc2nc(CN3CCOCC3)[nH]c(=S)c2c1C	·	–	–	–	–	–
O=C(CN(Cc1ccc(Cl)c(Cl)c1)S(=O)(=O)c1ccccc1)N/N=C\c1ccc2c(c1)OCO2	?	–	?	–	?	?
CCOC(=O)c1sc(N2N=C(C)/C(=C\c3ccc(OCC(=O)OC)cc3)C2=O)nc1C	28µM	14µM	–	?	–	–
CN(C)c1ccc(C(=O)NCC2CCCO2)cc1 (stereo unspecified)	14µM	–	–	–	–	–
COC(=O)c1ccccc1S(=O)(=O)N(CCCN1CCOCC1)Cc1cccs1	–	?	–	–	–	–
CCCCCn1c(=O)[nH]c2cc(C(=O)NCCc3ccc(OC)c(OC)c3)ccc2c1=O	–	–	–	–	–	–
Cc1ccc2[nH]c(O)c(N=O)c2c1	·	31.6µM	–	–	–	–
CCOC(=O)c1ccc(NC(=O)c2cc3c(=O)n(C)c4ccccc4c3n2C)cc1	·	·	–	–	–	·
CCN(C(=O)c1cc2ccccc2oc1=O)c1cccc(C)c1	?	14.1µM	–	–	–	–
Cc1c(Cl)cccc1NC(=O)CCCn1nc(C)c2sc3ccccc3c2c1=O	·	·	–	–	–	·
O=C1C(Cl)=C(N2CCOCC2)C(=O)N1c1ccccc1Cl	–	?	?	14µM	20µM	–
COC(=O)C1=C(C(=O)OC)[C@@H]2N(C)c3ccc(OC)cc3[C@@]23C[C@@H](C(=O)OC)N(S(=O)(=O)c2cccs2)C3=N1	–	–[13.5 µM]	–[11.6 µM]	–[11.5 µM]	–[11.6 µM]	·
CCNC(=O)Nc1nc2ccccc2s1	·	–	–	–	–	–
COc1cc2c3cc1Oc1c(OC)c(OC)cc4c1[C@@H](Cc1ccc(O)c(c1)Oc1ccc(cc1)C[C@@H]3N(C)CC2)CN(C)C4	–	–[13.5 µM]	·	·	·	·
O=C(NCC1CCCO1)c1cccc(F)c1 (stereo unspecified)	22µM	–	–	–	–	–
O=C(O)COc1ccc2nsnc2c1Cl	?	?	–	–	–	13µM
COc1ccc(CN(CC2CCC(C(=O)O)CC2)C(=S)Nc2cc(C)ccc2C)cc1 (stereo unspecified)	·	3.5µM	–	–	–	–
